{"source": "PubChem BioAssay (Tox21)", "note": "Active and inactive are the calls of the source. The call rests on the fitted dose curve. On the % scale 0 is the no-effect control and ±100 the full control effect."}
{"test": "qHTS assay to identify small molecule agonists of the estrogen related receptor (ERR) signaling pathway from Tox21 library (AID 1224849); further: nearly all actives have a fitted effect of over 15% in size", "conditions": "ERR reporter cell line, ONE-Glo luciferase, 18 h; at 92.4 µM (top of the series) unless noted", "source_text": "National Center for Advancing Translational Sciences [NCATS]\nNIH Chemical Genomics Center [NCGC]\nU.S. Environmental Protection Agency [EPA]\nNational Institutes of Environmental Health Sciences [NIEHS]\nNational Toxicology Program [NTP]\nEstrogen related receptors (ERRs), the first orphan nuclear receptors discovered, play an important role in the control of cellular energy metabolism. ERRs are required for high-energy production in response to the environmental challenges. ERR-alpha was also identified as an adverse marker for breast cancer progression; ERR-alpha-positive tumors have a poor prognosis. To screen and to identify environmental compounds that perturb the ERR signaling pathways could provide valuable information for potential therapeutic or preventive measures in the treatment of metabolic disease. For identifying ERR agonists, ERR cell line (provided by NTP) has been used to screen Tox21 10K library.\nThe ERR cells were dispensed at 2,000 cells/5 ul/well in 1536-well white plates using a Multidrop dispenser. After the assay plates were incubated at a 37 C/5% CO2 incubator for 6 hours, 23 nL of compounds dissolved in DMSO, positive and negative controls or DMSO only was transferred to the assay plate by a pin tool. The plates were incubated at 37 C for 18 hours. 4 ul/well of One-Glo reagent was added into the assay plates using a Flying Reagent Dispenser. After 30-minute incubation at room temperature, the luminescence intensity in the plates was measured using a ViewLux plate reader."}
{"smiles": "O=C(Nc1ccccc1)Nc1cnns1", "activity change, positive = activation": "-23.5% (inactive)"}
{"smiles": "Clc1ccc(C2(Cn3cncn3)CC(Br)CO2)c(Cl)c1", "note": "(stereo not given)", "activity change, positive = activation": "-55.5% (inactive)"}
{"smiles": "Cc1ccc2ccccc2c1", "activity change, positive = activation": "-0.842% (inactive)"}
{"smiles": "Cc1ccc(N)cc1C", "activity change, positive = activation": "19.9% (active)"}
{"smiles": "CC(=O)[C@H]1CC[C@H]2[C@@H]3CC[C@H]4C[C@](C)(O)CC[C@]4(C)[C@H]3CC[C@]12C", "activity change, positive = activation": "9.6% [at 42.5 µM] (inactive)"}
{"smiles": "N#Cc1cc(I)c(O)c(I)c1", "activity change, positive = activation": "-66.8% (inactive)"}
{"smiles": "O=C(O)C(F)(F)C(F)(F)C(F)(F)C(F)(F)C(F)(F)C(F)(F)C(F)(F)C(F)(F)C(F)(F)C(F)(F)F", "activity change, positive = activation": "8.05% (inactive)"}
{"smiles": "C[C@H]1CNCCc2ccc(Cl)cc21", "activity change, positive = activation": "-0.2% [at 42.5 µM] (inactive)"}
{"smiles": "OC(c1ccc(Cl)cc1)(c1ccc(Cl)cc1)c1cccnc1", "activity change, positive = activation": "-55.6% (inactive)"}
{"smiles": "O=C(NC(=O)c1c(F)cccc1F)Nc1ccc(OC(F)(F)C(F)OC(F)(F)F)c(Cl)c1", "note": "(stereo not given)", "activity change, positive = activation": "-11.9% [at 42.5 µM] (inactive)"}
{"smiles": "CC(O)(CS(=O)(=O)c1ccc(F)cc1)C(=O)Nc1ccc(C#N)c(C(F)(F)F)c1", "note": "(stereo not given)", "activity change, positive = activation": "-29.9% [at 42.5 µM] (inactive)"}
{"smiles": "Cc1ccccc1CCl", "activity change, positive = activation": "7.48% (inactive)"}
{"smiles": "CCCN(CCC)c1c([N+](=O)[O-])cc(S(C)(=O)=O)cc1[N+](=O)[O-]", "activity change, positive = activation": "-24.5% (inactive)"}
{"smiles": "O=[N+]([O-])c1cc(C(F)(F)F)cc([N+](=O)[O-])c1Cl", "activity change, positive = activation": "-42.9% (inactive)"}
{"smiles": "CC1(C)CCC(Cc2ccc(Cl)cc2)C1(O)Cn1cncn1", "note": "(stereo not given)", "activity change, positive = activation": "-53.4% (inactive)"}
{"smiles": "CCCCc1c(C)nc(NCC)nc1OS(=O)(=O)N(C)C", "activity change, positive = activation": "-48.3% (inactive)"}
{"smiles": "C[C@@H]1CC[C@H]2[C@@H](C)C(=O)O[C@@H]3O[C@@]4(C)CC[C@@H]1[C@]32OO4", "activity change, positive = activation": "-38.3% [at 42.5 µM] (inactive)"}
{"smiles": "CN1C(=O)C(O)N=C(c2ccccc2)c2cc(Cl)ccc21", "note": "(stereo not given)", "activity change, positive = activation": "-0.379% (inactive)"}
{"smiles": "CCCCCCCCCCOC(=O)c1ccccc1C(=O)OCCCCCCCCCC", "activity change, positive = activation": "1.79% (inactive)"}
{"smiles": "COP(=S)(Oc1cc(Cl)c(Br)cc1Cl)c1ccccc1", "note": "(stereo not given)", "activity change, positive = activation": "-31.4% (inactive)"}
{"smiles": "CS/C(C)=N/OC(=O)N(C)SN(C)C(=O)O/N=C(\\C)SC", "activity change, positive = activation": "-68.2% (inactive)"}
{"smiles": "C=CCN1CC[C@]23c4c5ccc(O)c4O[C@H]2C(=O)CC[C@@]3(O)[C@H]1C5", "activity change, positive = activation": "-6.24% [at 42.5 µM] (inactive)"}
{"smiles": "IC(I)=C(I)I", "activity change, positive = activation": "-75.2% (inactive)"}
{"smiles": "O=C(N[C@H](c1ccccc1)[C@@H]1CN2CCC1CC2)c1c(Cl)ccc(C(F)(F)F)c1Cl", "activity change, positive = activation": "-42.3% (inactive)"}
{"smiles": "CCCCN=C=O", "activity change, positive = activation": "1.38% (inactive)"}
{"smiles": "CC(C)(OO)c1ccccc1", "activity change, positive = activation": "4.39% (inactive)"}
{"smiles": "NS(=O)(=O)C(F)(F)C(F)(F)C(F)(F)C(F)(F)C(F)(F)C(F)(F)C(F)(F)C(F)(F)F", "activity change, positive = activation": "-39.9% (inactive)"}
{"smiles": "Clc1cccc(SC2CCNCC2)n1", "activity change, positive = activation": "0.887% [at 42.5 µM] (inactive)"}
{"smiles": "CC(=O)NC1CCSC1=O", "note": "(stereo not given)", "activity change, positive = activation": "1.16% [at 42.5 µM] (inactive)"}
{"smiles": "CCCC(Cn1cncn1)c1ccc(Cl)cc1Cl", "note": "(stereo not given)", "activity change, positive = activation": "-61.7% (inactive)"}
{"smiles": "NC(=O)CI", "activity change, positive = activation": "-20% (inactive)"}
{"smiles": "CCOC(=O)COc1cc(-c2nn(C)c(OC(F)F)c2Cl)c(F)cc1Cl", "activity change, positive = activation": "3.17% (inactive)"}
{"smiles": "CCOP(=S)(OCC)SCn1nnc2ccccc2c1=O", "activity change, positive = activation": "-48.2% (inactive)"}
{"smiles": "O=[N+]([O-])c1ccc(F)c([N+](=O)[O-])c1", "activity change, positive = activation": "-38.2% (inactive)"}
{"smiles": "OCCCBr", "activity change, positive = activation": "-6.8% (inactive)"}
{"smiles": "c1cc2ccc3cccc4ccc(c1)c2c34", "activity change, positive = activation": "-47.4% (inactive)"}
{"smiles": "S=C=NCc1ccccc1", "activity change, positive = activation": "-18.1% (inactive)"}
{"smiles": "C=CC(=O)OCC(C)C", "activity change, positive = activation": "5.29% (inactive)"}
{"smiles": "CCCCC(O)(Cn1cncn1)c1ccc(Cl)cc1Cl", "note": "(stereo not given)", "activity change, positive = activation": "-59.1% (inactive)"}
{"smiles": "CC(C)=CCOc1c2occc2cc2ccc(=O)oc12", "activity change, positive = activation": "-9.71% [at 42.5 µM] (inactive)"}
